Experimental findings from PubChem BioAssay AID2401 (Southern Research Specialized Biocontainment Screening …, 2010) are described below.

In all, about 2,200 compounds went through this assay and about 530 (24%) were called active.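 Rule for the calls: active = inhibition above a set limit at one or more concentrations of the dose series; inactive = inhibition under that limit at every dose.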 Only a sample is shown. Measured potencies and affinities stand elsewhere.

The nature of the test: S. Typhimurium nonspecific reporter signal inhibition – Salmonella Typhimurium, GFP fluorescence, counter-screen for PhoP regulon inhibitor project, dose response (AID 2401).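 Note: S. typhimurium with Mg-insensitive nmpC-GFP reporter grown at 10 µM Mg2+; drop in reporter fluorescence reflects general culture growth inhibition.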 The note with it: 4 h; series mostly up to 150 µM.
On to `CN(c1ccccc1)S(=O)(=O)c1cc(C(=O)Nc2nc3ccccc3[nH]2)ccc1Cl`, for which the result was inactive.
Then `O=C(CSc1nnnn1-c1ccccc1)CC(=O)Nc1ccc(Cl)cc1`, with “inactive”; and `Cc1cccc(C(=O)NC(=S)Nc2ccc(N3CCOCC3)cc2)c1`, with “inactive”.
With `CCn1cc(C(=O)O)c(=O)c2cc(F)c(N3CCN(C(=S)NC(=O)c4ccccc4Cl)CC3)cc21`, the compound was classed as inactive.
For `CCOC(=O)CSc1n[nH]c(NC(=O)c2cccc(C)c2)n1` the value was “inactive”; for `CCCS(=O)(=O)N1CCCC(C(=O)N2CCN(c3ccccn3)CC2)C1` (stereo not drawn), “inactive”.
For `COc1cc(NC(=O)CSc2nnnn2Cc2ccc3c(c2)OCO3)cc(OC)c1` the value was “inactive”.
Then `Cc1cccc(-n2ncc3c(NCc4ccc5c(c4)OCO5)ncnc32)c1`, with “inactive”.
`O=C1Nc2ccccc2C(O)(C(=O)N2CCCCC2)N1c1ccccc1` (stereo not drawn): the compound was called inactive.
Take `Cc1cccnc1N(C(=O)Nc1ccccc1)C1=NCC(C)(C)S1`: the outcome was inactive.
Turning to `Cc1nn(-c2ncc(C(F)(F)F)cc2Cl)c(=O)n1-c1cccc(Cl)c1`, the call was inactive.
For `CCCc1ccc(C(=O)CCC(=O)O)cc1` the value was “inactive”; for `COc1ccc(OC)c(C(C(=O)NCc2ccco2)N(C(=O)Cn2nnc3ccccc32)C(C)C)c1` (stereo not drawn), “inactive”.
As for `COc1ccc(C2C=C(c3ccc(Cl)cc3)Nc3nc(NC(C)=O)nn32)cc1` (stereo not drawn), the call was inactive.
For `C=CCn1c(C)cc(C(=O)CSc2nc(N)cc(N)n2)c1C` the value was “inactive”; for `Cc1ccc(C(C(=O)NCc2ccco2)N(CCc2ccccc2)C(=O)Cn2nnc3ccccc32)o1` (stereo not drawn), “inactive”; for `CCn1cc(C(=O)O)c(=O)c2cc(F)c(N3CCN(S(=O)(=O)c4ccc(NC(C)=O)cc4)CC3)cc21`, “inactive”.
For `CCCOc1ccc(C(=O)CCC(=O)OCC(=O)N2CC(=O)Nc3ccccc32)cc1` the value was “inactive”.
For `CCCOc1ccc(C(=O)N2CCCC2C(=O)O)cc1` (stereo not drawn) the value was “inactive”; for `O=C(CN1CCC(NC(=O)c2cccc(F)c2)CC1)NCc1ccccc1F`, “inactive”; for `COc1cccc(C2C3=C(Nc4[nH]n(-c5ccccc5)c(=O)c42)c2ccccc2C3=O)c1` (stereo not drawn), “inactive”.
In the case of `COC(=O)c1sc2ccccc2c1-n1cccc1C(=O)C(=O)Nc1ccc(Cl)cc1`, the call was inactive.
Then `COc1cccc(-n2c(SCC(=O)Nc3ccc4c(c3)CCC4)nc3ccccc3c2=O)c1`, with “inactive”.
Then `CCOC(=O)C(NC(=O)c1cccc(Cl)c1)(OCc1ccccc1)C(F)(F)F` (stereo not drawn), with “inactive”; and `COc1ccccc1CC1(C)NC(=O)N(CC(=O)N2CC(C)OC(C)C2)C1=O` (stereo not drawn), with “inactive”.
`Cn1c(NCc2cccs2)nc2ccccc21`: the call was inactive.
Then `COc1ccc(OC)c(S(=O)(=O)N(C)CC(=O)N2CCc3ccccc3C2)c1`, with “inactive”; and `CCCC(=O)c1c[nH]c(C(=O)NCCCN2CCOCC2)c1`, with “inactive”.
For the compound `O=S(=O)(Nc1ccc2ccccc2c1)c1ccccc1`, the outcome was inactive.
For `COc1ccc(N2CCN(C(=O)Nc3ccc(S(=O)(=O)N(C)C)cc3)CC2)cc1`, the result was inactive.
For `CCc1nc2ccccc2c2nc3ccccc3n12` the value was “inactive”; for `COC(=O)C1C(=O)C=C(N2CCOCC2)CC1(C)C` (stereo not drawn), “inactive”.
For `COC(=O)c1ccc2c(=O)n(CCN3CCOCC3)c(SCC(=O)C(C)(C)C)nc2c1` the value was “inactive”; for `CN(C)C(=O)c1cn(N(C)c2ncc(C(F)(F)F)cc2Cl)c(=O)c2ccccc12`, “inactive”; for `Cc1nc2ccccc2n1CC(=O)NCc1ccccc1`, “inactive”.
For `CCOc1ccc(N/C=C/C(=O)c2ccc(OC)cc2)c([N+](=O)[O-])c1` the value was “inactive”; for `O=C(/C=C/c1ccco1)NC(=S)Nc1ccc(N2CCCC2)cc1`, “inactive”.
On to `O=C1CSC(=S)N1c1ccc(F)cc1`, for which the result was inactive.
As to `O=C1N=c2ccccc2=C1c1[nH]c(=S)[nH]c1O`, the outcome was inactive.
Then `Cc1ccccc1-n1nc(-c2ccc(N)cc2)cc1N`, with “inactive”; and `CC(=O)N(Cc1ccc(Cl)cc1)c1cnccn1`, with “inactive”; and `NCCCC[C@H]1CN=C(N)N1CCC12CC3CC(CC(C3)C1)C2`, with “inactive”.
Regarding `CCN(c1ccc(OCC(=O)OCC(=O)Nc2ccc(F)c(F)c2F)cc1)S(=O)(=O)c1ccccc1`, the compound was called inactive.
For `COc1ccc2nc(SCC(=O)N(C)C3CCCCC3)c(C#N)cc2c1` the value was “inactive”.
Then `CC1CCC(NC(=O)C2c3ccccc3C(=O)N2Cc2cccs2)CC1` (stereo not drawn), with “inactive”.
Then `Cc1ccc(Nc2nc(CSc3nnc(-c4ccc(F)cc4)n3C)cs2)cc1`, with “inactive”.
As to `CCOc1ccc(NC(=O)Nc2cccs2)cc1`, the compound was classed as inactive.
For `CC(=O)c1sc(NC(=O)COc2ccc([N+](=O)[O-])cc2)nc1C` the value was “inactive”; for `CCOC(=O)C1=C(C)NC(=O)NC1c1ccsc1` (stereo not drawn), “inactive”.
For the compound `O=C1c2ccccc2C(=O)N1c1cccc(-c2csc(Nc3ccc4c(c3)OCO4)n2)c1`, the result was inactive.
Then `COC(=O)Cn1cc(C(=O)c2ccco2)c2ccccc21`, with “inactive”; and `COC(=O)c1sccc1NC(=O)c1csc2c1CCCC2`, with “inactive”.
For `COCCNC(=O)CSCc1c(F)cccc1Cl` the value was “inactive”; for `Cn1ncc(Br)c1C(=O)NCc1cccs1`, “inactive”.
In the case of `CCOC(=O)c1cnc(SCC(=O)Nc2ccc(N3CCOCC3)c(Cl)c2)nc1N`, the result was inactive.
On to `CCOC(=O)N1CCC(NC(=O)CCC(=O)c2ccccc2)CC1`, for which the compound was classed as inactive.
With `CNC(=O)c1ccc(-c2ccc(F)cc2)s1`, the call was inactive.
For the compound `CCCCOC(=O)CSc1nc2c(c(=O)[nH]c(=O)n2C)n1C/C=C(\C)Cl`, the outcome was inactive.
As to `CCCN(CCC)CCCNS(=O)(=O)c1ccc2c(c1)oc(=O)n2C`, the outcome was inactive.
For `O=C1c2[nH]nc(-c3ccccc3O)c2C(c2ccc(F)cc2)N1Cc1ccco1` (stereo not drawn) the value was “inactive”.
For `COc1ccc(NC(=O)CSc2nnc(-c3cccs3)n2Cc2ccco2)cc1OC` the value was “inactive”; for `COc1ccc(OC)c(C2C=C(C34CC5CC(CC(C5)C3)C4)NC(=S)N2)c1` (stereo not drawn), “inactive”.
Then `CCn1c(Cc2ccccc2)nnc1SCC(=O)Nc1ccc(S(N)(=O)=O)cc1`, with “inactive”; and `Cc1cc(C)nc(/N=C(\N)Nc2ccc(SC(F)F)cc2)n1`, with “inactive”; and `CCCc1[nH][nH]c(=O)c1C(c1ccc(Br)cc1)C(C#N)C#N` (stereo not drawn), with “inactive”.
Turning to `Cc1[nH][nH]c(=O)c1C(c1ccc(O)c([N+](=O)[O-])c1)c1c(C)[nH][nH]c1=O`, the result was inactive.
For `CN(CCC(=O)Nc1ccc(Br)cc1)Cc1ccccc1` the value was “inactive”; for `CCCc1nc2c(o1)CC(CC(C)SCC)CC2=O` (stereo not drawn), “inactive”.
As to `O=C(Nc1ccc(Cl)cc1)N1CC=CCC1`, the compound was called inactive.
Then `C/C(=N/NC(=O)Cc1cccn1C)c1ccccc1`, with “inactive”; and `Nc1ccc2nc(SCC(=O)Nc3ccc(N4CCOCC4)c(Cl)c3)sc2c1`, with “inactive”.
As for `COc1cccc(NS(=O)(=O)c2c(C)cc(C)cc2C)c1`, the compound was called inactive.
Then `COc1ccc(-c2ccc(C#N)c(SCC(=O)NCCc3ccccc3)n2)cc1OC`, with “inactive”; and `Cc1ccc(Nc2nc(Cl)nc(N(C)C#N)n2)cc1`, with “inactive”.
For `c1csc(C2Nc3cccc4cccc(c34)N2)c1` the value was “inactive”; for `Clc1ccc(OCCn2ccnc2)c2ccccc12`, “inactive”.
For `CCOCC(=O)Nc1ccc(F)c(F)c1` the value was “inactive”; for `Cc1ncoc1C(=O)Nc1cccc(Cl)c1`, “inactive”; for `COCCNC(=S)N(Cc1cccnc1)Cc1ccc(OC)c(OC)c1`, “inactive”.
In the case of `O=C1NC(=O)C(=C2CCCCCC2)S1`, the call was inactive.
For `Nc1cc(N2CCCCC2)c(Cl)cc1[N+](=O)[O-]` the value was “inactive”.
Then `Cc1ccc(N2C(=O)CC(Nc3ccccc3)C2=O)cc1` (stereo not drawn), with “inactive”.
As to `COc1ccc(-c2nnc(SCCC(=O)O)n2-c2ccccc2)cc1`, the compound was called inactive.
Then `Nc1nc(-c2ccc3c(c2)OCCO3)cs1`, with “inactive”.
For `Cc1ccc(C)c(NC(=S)NCCSc2ccc(Cl)cc2)c1` the value was “inactive”; for `CCc1cc2c(NCCC(=O)O)nc(C)nc2s1`, “inactive”.
Take `CC(=O)Nc1ccc(-c2nnc(SCc3c(C)cc(C)cc3C)n2C)cc1`: the compound was called inactive.
As to `c1ccc(CSc2snnc2-c2ccccc2)cc1`, the result was inactive.
Then `CCn1c(SCC(=O)Nc2ccc3c(c2)oc2ccccc23)nnc1-c1ccc(N)cc1`, with “inactive”.
For `NNC(=O)CNC(c1ccccc1)c1cc(Br)ccc1NC(=O)c1ccc(Br)cc1` (stereo not drawn) the value was “inactive”.
Then `Cc1cccc(N2CCN(CC(=O)Nc3nccs3)CC2)c1C`, with “inactive”; and `FC(F)(F)c1cccc(NC(=S)NCCN2CCOCC2)c1`, with “inactive”; and `Cc1cc(C)cc(-n2c(C)cc(C=C(C#N)C#N)c2C)c1`, with “inactive”.
With `CCOC(=O)C1=C(C)Nc2nc3ccccc3n2C1c1cccs1` (stereo not drawn), the call was inactive.
Then `Cc1ccc(C(=O)Oc2cccc(NC(=O)c3cccs3)c2)cc1S(=O)(=O)N1CCOCC1`, with “inactive”.
On to `COc1c(Cl)cnn(-c2ccc(C)cc2)c1=O`, for which the compound was classed as inactive.
For `CCc1c(C)c2cc(Cl)c(O)c(CN3CCCCC3)c2oc1=O` the value was “inactive”; for `CCc1ccc(NC(=O)c2noc3c2CCc2ccccc2-3)cc1`, “inactive”.
Then `C=CCOc1ccc(/C=N/NC(=O)CN(c2cc(Cl)ccc2OC)S(=O)(=O)c2ccc(C)c([N+](=O)[O-])c2)cc1`, with “inactive”; and `O=C(NCCc1cn2ccccc2n1)c1ccccc1F`, with “inactive”.
Then `Cc1nc(SCC(=O)NC(C)c2ccccc2)c2oc3ccccc3c2n1` (stereo not drawn), with “inactive”; and `COc1ccc(C(=O)N2CCc3cc(OC)c(OC)cc3C2)cc1OC`, with “inactive”.
`Cc1ccc(S(=O)(=O)NNC(=O)c2ccc(O)cc2)cc1`: the outcome was inactive.
Regarding `CCOC(=O)c1sc(NC(=O)Nc2ccc(Cl)cc2)cc1C`, the compound was classed as inactive.
For `CCc1ccc2[nH]c(=O)c(CN(Cc3ccccc3)C(=O)Nc3ccccc3OC)cc2c1` the value was “inactive”.
For `COc1ccccc1N1CCN(C(=O)c2cccc3c(=O)c(C)c(-c4ccccc4)oc23)CC1` the value was “inactive”.
Then `COc1ccccc1NC(=S)NC(=O)C(C)(C)C`, with “inactive”.
Take `CCN1C(=O)N/C(=C/c2ccc(Sc3ccc(C)cc3)o2)C1=O`: the call was inactive.
On to `CC(=O)c1cccc(NC(=O)Nc2cc3sccc3n2C)c1`, for which the result was inactive.
Then `COc1cc(C2SCC(=O)N2c2nnc(C34CC5CC(CC(C5)C3)C4)s2)cc(OC)c1OC` (stereo not drawn), with “inactive”; and `Brc1ccc(OCCn2ccnc2)cc1`, with “inactive”.
`CCCCNC(=O)OC1CCS(=O)(=O)C1` (stereo not drawn): the call was inactive.
Then `O=c1c(Cl)c(Cl)cnn1Cc1ccccc1Cl`, with “inactive”.
